Results as given in PubChem BioAssay (NCI).
Values joined by “and” are separate entries in the source; they are usually repeats but may differ in a detail not shown here. Equal values may be shown once. This is part of a sample that, as a whole, favours compounds with a hit. Of some 79,000 tested, about 15% had one in any assay. Some structures have more than one record in an assay (separate samples or runs), and their calls can disagree. Active and inactive are the calls of the source. No stated cut-off is given here; in the data, active means growth inhibition above about 70%; inactive means the rest.

Experiments:
[1] = NCI Yeast Anticancer Drug Screen. Data for the rad50 strain (AID 155);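 further: 0% = growth of vehicle-only cultures of the same strain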; settings: S. cerevisiae rad50 strain growth inhibition, stronger effect = higher value
Method in brief: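 Growth of the mutant yeast was measured after compound exposure and referenced to vehicle-treated cultures.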

[2] = NCI Yeast Anticancer Drug Screen. Data for the mec2-1 strain (AID 157); settings: S. cerevisiae mec2-1 strain, stronger effect = higher value
Method in brief: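 Each compound was tested on mec2-1 yeast, a strain altered in DNA damage repair or cell cycle control. Growth inhibition is reported relative to vehicle.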

[3] = NCI Yeast Anticancer Drug Screen. Data for the sgs1 mgt1 strain (AID 161);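 further: 0% = growth of cultures given vehicle only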; settings: S. cerevisiae sgs1 mgt1 strain, stronger effect = higher value
Method in brief: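 Read-out: growth inhibition vs vehicle controls. Cells: mutant yeast strain deficient in DNA damage repair.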

[4] = NCI Yeast Anticancer Drug Screen. Data for the cln2 rad14 strain (AID 165);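 further: 0% = growth equal to vehicle treated cultures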; settings: S. cerevisiae cln2 rad14 strain, stronger effect = higher value
Method in brief: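 Test compounds were added to cln2 rad14 yeast cultures; inhibition of growth was then determined by comparison with vehicle treatment.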

[5] = NCI Yeast Anticancer Drug Screen. Data for the bub3 strain (AID 167); settings: S. cerevisiae bub3 mutant strain, stronger effect = higher value
Method in brief: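 Whole-cell yeast assay. The mutant strain was incubated with compounds, and growth inhibition was determined by comparison with vehicle-treated cells.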

[6] = NCI Yeast Anticancer Drug Screen. Data for the mlh1 rad18 strain (AID 175); settings: S. cerevisiae mlh1 rad18 strain growth inhibition, stronger effect = higher value
Method in brief: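 Inhibition values reflect reduced growth of mutant yeast versus vehicle-treated controls following compound exposure; the mutations affect DNA damage repair.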

[7] = at 5.0 µM (retest, dose inferred, filed as 0.5)
[8] = at 50.0 µM (retest, dose inferred, filed as 5.0)

Compound | growth inhibition [1, 7] | growth inhibition [1, 8] | growth inhibition ([1]; at 50.0 µM) | growth inhibition [2, 7] | growth inhibition [2, 8] | growth inhibition ([2]; at 50.0 µM) | growth inhibition [3, 7] | growth inhibition [3, 8] | growth inhibition ([3]; at 50.0 µM) | growth inhibition [4, 7] | growth inhibition [4, 8] | growth inhibition ([4]; at 50.0 µM) | growth inhibition [5, 7] | growth inhibition [5, 8] | growth inhibition ([5]; at 50.0 µM) | growth inhibition [6, 7] | growth inhibition [6, 8] | growth inhibition ([6]; at 50.0 µM)
Cc1ccc(S(=O)(=O)N/N=C2/C(=O)c3cccc4cccc2c34)cc1 | 6% (inactive) | 74% (active) | 64.5% (inactive) | -15% (inactive) | 64% (inactive) | 12.8% (inactive) | 10% (inactive) | 76% (active) | 55.8% (inactive) | 2% (inactive) | 39% (inactive) | 30.5% (inactive) | 0% (inactive) | 55% (inactive) | 0.25% (inactive) | 33% (inactive) | 92% (active) | 24.8% (inactive)
CCOC(=O)C(Cc1ccccc1[N+](=O)[O-])C(=O)OCC | -5% (inactive) | -33% (inactive) | 5.4% (inactive) | -27% (inactive) | -5% (inactive) | -3.7% (inactive) | -21% (inactive) | 3% (inactive) | 28.6% (inactive) | 17% (inactive) | 10% (inactive) | 7.75% (inactive) | 30% (inactive) | 3% (inactive) | 44.6% (inactive) | 0% (inactive) | -22% (inactive) | 20.5% (inactive)
OCC1OC(Sc2ncc[nH]2)C(O)C(O)C1O (stereo not given) | -12% (inactive) | 4% (inactive) | 5.1% (inactive) and 4.95% (inactive) | -1% (inactive) | -10% (inactive) | -7.25% (inactive) and -9.95% (inactive) | -30% (inactive) | -11% (inactive) | -4.55% (inactive) and -7.65% (inactive) | 11% (inactive) | 3% (inactive) | 4.15% (inactive) and 44.2% (inactive) | 0% (inactive) | 0% (inactive) | -1.3% (inactive) and -3.2% (inactive) | -18% (inactive) | -14% (inactive) | -17.8% (inactive) and -16.8% (inactive)
Cc1ccc(C(C)C)c2c1CN(CCN1COc3c(C(C)C)ccc(C)c3C1)CO2 | -3% (inactive) | 2% (inactive) | -3.9% (inactive) | 0% (inactive) | 3% (inactive) | 6.8% (inactive) | -3% (inactive) | -1% (inactive) | -13.8% (inactive) | -4% (inactive) | 1% (inactive) | -11.2% (inactive) | -1% (inactive) | -2% (inactive) | -2.95% (inactive) | -1% (inactive) | 4% (inactive) | -8.65% (inactive)
CCc1nc(N)nc(N)c1-c1ccc(Cl)c(N=[N+]=[N-])c1 | 41% (inactive) | 40% (inactive) | 6.65% (inactive) and 71.2% (active) | 18% (inactive) | 21% (inactive) | -15.3% (inactive) and 65.5% (inactive) | 56% (inactive) | 54% (inactive) | -0.8% (inactive) and 61.6% (inactive) | 18% (inactive) | 28% (inactive) | -6.55% (inactive) and 62.5% (inactive) | 30% (inactive) | 26% (inactive) | 6.35% (inactive) and 54.5% (inactive) | 65% (inactive) | 62% (inactive) | -1.7% (inactive) and 27.7% (inactive)
Nc1ncnc2c1ncn2CCCl | 2% (inactive) | -4% (inactive) | 8.2% (inactive) | -2% (inactive) | 5% (inactive) | -1.35% (inactive) | 2% (inactive) | 10% (inactive) | 14.3% (inactive) | -7% (inactive) | 5% (inactive) | -6.85% (inactive) | -2% (inactive) | 6% (inactive) | 32.4% (inactive) | -2% (inactive) | -4% (inactive) | 50.2% (inactive)
CN1CCN(CCCN2c3ccccc3Sc3ccc(C(F)(F)F)cc32)CC1 | -13% (inactive) and -1% (inactive) | 98% (active) and 94% (active) | 98.8% (active) and 83.9% (active) | -9% (inactive) and -29% (inactive) | 98% (active) and 70% (active) | 99.2% (active) and 83.9% (active) | -7% (inactive) and 0% (inactive) | 95% (active) and 73% (active) | 99.2% (active) and 84.9% (active) | -31% (inactive) and 3% (inactive) | 84% (active) and 78% (active) | 98% (active) and 84.7% (active) | -13% (inactive) and -27% (inactive) | 98% (active) and 95% (active) | 99.2% (active) and 86.2% (active) | -8% (inactive) and -9% (inactive) | 99% (active) and 96% (active) | 99.6% (active)
Oc1c(Cl)cc(Cl)cc1Cc1cc(Cl)cc(Cl)c1O | 93% (active) and 80% (active) | 98% (active) | 98.2% (active) and 99% (active) | 86% (active) and 85% (active) | 99% (active) | 98.8% (active) and 99.2% (active) | 92% (active) and 85% (active) | 98% (active) | 98.1% (active) and 99.4% (active) | 97% (active) and 84% (active) | 99% (active) and 98% (active) | 99% (active) | 88% (active) and 74% (active) | 98% (active) | 98.4% (active) and 99.3% (active) | 94% (active) and 89% (active) | 98% (active) | 98.5% (active) and 99.2% (active)
Cc1noc(-c2ccc([N+](=O)[O-])o2)n1 | 6% (inactive) | 85% (active) | 93.5% (active) | -1% (inactive) | 82% (active) | 52.1% (inactive) | 5% (inactive) | 87% (active) | 74.6% (active) | -6% (inactive) | 57% (inactive) | 57.9% (inactive) | 2% (inactive) | 80% (active) | 63.9% (inactive) | 24% (inactive) | 94% (active) | 87.8% (active)
CCCCCCCCCCCCCCCC[N+](C)(C)Cc1cnc[nH]1 | 99% (active) | 98% (active) | 90.3% (active) | 99% (active) | 99% (active) | 91.2% (active) | 98% (active) | 99% (active) | 91.8% (active) | 95% (active) | 99% (active) | 89.7% (active) | 99% (active) | 99% (active) | 91% (active) | 98% (active) | 98% (active) | 89.1% (active)
C[N+]1(C)CCC(c2ccccc2)(c2ccccc2)C(=O)C1 | -12% (inactive) | -8% (inactive) | 16.6% (inactive) and 13.2% (inactive) | -15% (inactive) | -3% (inactive) | 9.05% (inactive) and 19.3% (inactive) | -8% (inactive) | -2% (inactive) | 6.2% (inactive) and 21.8% (inactive) | -9% (inactive) | -11% (inactive) | 47.4% (inactive) and -25.8% (inactive) | -22% (inactive) | -27% (inactive) | -8.9% (inactive) and 8.6% (inactive) | -10% (inactive) | -14% (inactive) | 24.1% (inactive) and -10.6% (inactive)
CN1CCN(CN2C(=O)C3C4C=CC(C3C2=O)C2C3C(=O)N(CN5CCN(C)CC5)C(=O)C3C42)CC1 (stereo not given) | -3% (inactive) | -12% (inactive) | -28.4% (inactive) and -8.45% (inactive) and -17.1% (inactive) | 1% (inactive) | 30% (inactive) | -28.4% (inactive) and 11.8% (inactive) and -15.2% (inactive) | -1% (inactive) | 0% (inactive) | -18.7% (inactive) and 18.9% (inactive) and -32.5% (inactive) | -10% (inactive) | -9% (inactive) | -7.45% (inactive) and 32.5% (inactive) and -40.9% (inactive) | 11% (inactive) | 2% (inactive) | -13.5% (inactive) and -11.5% (inactive) and -76% (inactive) | -1% (inactive) | 18% (inactive) | -4.4% (inactive) and -31.1% (inactive) and -65% (inactive)
Nc1ccc2c3c(cccc13)C(=O)N(CCCBr)C2=O | 9% (inactive) | 98% (active) | 92.9% (active) | -5% (inactive) | 67% (inactive) | 0.7% (inactive) | -17% (inactive) | 80% (active) | 55.4% (inactive) | 16% (inactive) | 88% (active) | 45.1% (inactive) | 6% (inactive) | 78% (active) | 5.15% (inactive) | 32% (inactive) | 94% (active) | 82.8% (active)
CC(=O)OC(OC(C)=O)c1c2ccccc2cc2ccccc12 | 36% (inactive) | 97% (active) | 89.3% (active) | 15% (inactive) | 96% (active) | 93.2% (active) | 27% (inactive) | 97% (active) | 88.9% (active) | 14% (inactive) | 92% (active) | 91.1% (active) | 8% (inactive) | 97% (active) | 85.5% (active) | 23% (inactive) | 97% (active) | 85.7% (active)
COc1cc(/C=C/C(=O)NCCCCN=[N+]=[N-])ccc1OCc1ccccc1 | -1% (inactive) | -13% (inactive) | 89.8% (active) | 1% (inactive) | -11% (inactive) | 82.2% (active) | -7% (inactive) | 1% (inactive) | 27.4% (inactive) | -9% (inactive) | -13% (inactive) | -3.15% (inactive) | -6% (inactive) | -8% (inactive) | 10.1% (inactive) | -3% (inactive) | -11% (inactive) | 39.9% (inactive)
